Compound activity: PubChem BioAssay, National Center for Advancing Translational Sciences (NCATS)
FMDV antiviral: antivirals against foot and mouth disease virus; 410,000 tested, 1.2% active; AID 1159524; Potency, µM (doses to about 57.9 µM), without a hit: at the top dose activity change, negative = inhibition, hits mostly inhibitors; FMDV antiviral cell-based qHTS; calls by dose curve; tested in HEK293T cells; further: read-out not given here; nearly all actives have a fitted effect of over 45% in size
HCV inhibitor: blocks hepatitis C virus; Huh7.5.1 HCVcc-Cre infection, luciferase reporter, 44 h; Potency, µM (series often up to 41.8 µM), for the others: at the highest dose activity change, negative = inhibition, actives largely listed as inhibitors; 340,000 tested, 3.4% active; AID 651820; active means well fitted inhibition curve with a large enough effect; inconclusive means small, poorly fitted or top-dose-only effect, or another doubt; inactive means no such curve, though single readings can be large or run the other way
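A cell-based infection assay in which seeded cells (1,000 per well) receive test compound after 4 h, are inoculated with HCVcc-Cre at approximately 0.5 moi, and are incubated 44 h before luminescence detection.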
VACV Venus inh: inhibitors of vaccinia virus (Venus reporter); Potency, µM (top dose mostly 36.5 µM), inactives show at the highest dose activity change, negative = inhibition, most hits filed as inhibitors; 330,000 tested, 0.46% active; AID 720580; Vaccinia virus Venus reporter expression, fluorescence; calls by dose curve; tested in A549 cells; further: nearly all actives have a fitted effect of over 30% in size
LASV entry inh: Lassa virus entry inhibition; Potency, µM (titrated, usually from 37.9 µM), for the others: at the highest dose activity change, negative = inhibition, most hits filed as inhibitors; AID 540256; Lassa virus pseudotype entry inhibition, cell reporter; 300,000 tested, 1.2% active; calls by dose curve; tested in HEK293 cells; further: nearly all actives have a fitted effect of over 50% in size
Marburg entry inh: Marburg virus entry inhibition; Marburg virus pseudotyped entry inhibition, cell reporter; Potency, µM (titrated, usually from 37.8 µM), for the others: at the highest dose activity change, negative = inhibition, most hits filed as inhibitors; 300,000 tested, 1.8% active; AID 540276; calls by dose curve; tested in HEK293 cells
Vaccinia mCherry: vaccinia inhibition (mCherry reporter). AID 720579. 310,000 tested, 0.63% active. Vaccinia virus mCherry reporter infection, fluorescence. Potency, µM (top dose mostly 36.5 µM), without a hit: at the top dose activity change, negative = inhibition, usual class: inhibitors; calls by dose curve; tested in A549 cells; further: nearly all actives have a fitted effect of over 35% in size
The depositor's hits bear a star; i = inactive; ? = inconclusive; / = no result given; [ ] = remark or other dose. Compounds with a hit are over-represented: about 5.3% of the library has one in this group of screens. On the % scale 0 is the no-effect control and ±100 the full control effect; potency means the concentration at half of the fitted maximal effect.

SMILES	FMDV antiviral	HCV inhibitor	VACV Venus inh	LASV entry inh	Marburg entry inh	Vaccinia mCherry
COc1ccc(S(=O)(=O)N/N=C\c2ccc3c(c2)OCO3)c(OC)c1	33%	3.5µM*	-16%	?	?	-2%
CCOc1ccccc1Nc1nc(-c2ccc(C)cc2)c(CC(=O)O)s1	31%	/	-5%	-6%[46.1 µM]	?	i
O=C(Oc1c(Cl)cc(Cl)c2cccnc12)c1ccco1	?	?	?	?	?	13µM*
O=C(Nc1nc(-c2cc(Cl)sc2Cl)cs1)c1ccccc1	-15%	11µM*	/	9%	?	/
CCCCCn1c(NC(=O)c2ccco2)c(C(=O)OCC)c2nc3ccccc3nc21	?	?	-29%	?	4.5µM*	-27%
O=C(Nc1ccncc1)c1ccc2c(c1)OCCO2	-20%	?	-25%	-18%	-25%	/
CC(C)CN(C(=O)C1=COCCO1)c1c(N)n(Cc2ccccc2)c(=O)[nH]c1=O	-2%	/	-12%	/	/	-5%
c1ccc(N2CCN(c3ncnc4c3oc3ccccc34)CC2)cc1	35µM*	1%	-7%	7%	?	i
Cc1cccc(-n2c3nc(=O)[nH]c(=O)c-3cc3cc([N+](=O)[O-])ccc32)c1	35µM*	6%	?	?	?	?
Cc1ccc(-c2cnc(C(O)c3cc(C)cc(C)c3)[nH]2)cc1 (centres undefined)	2%	/	-29%	/	/	i
CCOC(=O)COc1ccc(S(=O)(=O)NCc2ccncc2)cc1	/	14%	-14%	?	-30%	-12%
Cc1cc(Oc2ccccc2)nc(C#N)n1	/	/	-8%	/	/	i
Cc1cccc(NC(=O)COc2ccccc2C(=O)Nc2ccccc2)c1	/	/	-12%	/	/	i
COc1ccc(C(=O)CN2CCN(c3cc(C)nc4ccccc34)CC2)cc1	?	10µM*	/	/	/	/
CC(OC(=O)c1ccc(Cl)c(S(N)(=O)=O)c1)C(=O)NCc1ccc2c(c1)OCO2 (centres undefined)	-15%	?	-4%	-2%	2%[46.1 µM]	-3%
CCOc1ccc(NC(=O)CNc2cccc(S(=O)(=O)N3CCCCCC3)c2)cc1OCC	?	11µM*	/	/	/	/
Cc1cc(O)c2c(c1O)C(=O)[C@]13C(=C2O)C(=O)[C@@H]2[C@@H](O)[C@H]1[C@@H]1[C@H](O)[C@H]3C(=O)C3=C(O)c4c(O)cc(C)c(O)c4C(=O)[C@]312	?	5µM*	?	/	/	?
CCOCCCNC(=O)c1cc(Sc2nnc(C)s2)nc2ccccc12	-15%	10µM*	-12%	12%	1%	-6%
BrC(=C\c1ccccc1)/C=N/Nc1ccc2nncn2n1	-2%	?	6%	-25%[46.1 µM]	-6%[46.1 µM]	-20%
CC(C)(C)c1ccc(-c2csc(NNC3=NCCCCC3)n2)cc1	29%	25µM*	/	?	?	/
Cc1ccc(C(=O)N2N=C(c3ccc(Br)cc3)CC2c2ccccc2O)cc1 (centres undefined)	23%	?	?	13µM*	-29%	-26%
COc1ccc(-c2nc(CCNC(=O)c3ccccc3)cs2)cc1OC	0%	/	-19%	?	/	-20%
Cc1noc(C)c1CSc1nc2sc(C)c(C)c2c(=O)n1C1CCCC1	10%	?	/	-23%	12µM*	/
Cc1ccc2nc(N(Cc3cccnc3)C(=O)c3ccco3)sc2c1	41%	/	-20%	15%[46.1 µM]	/	-6%
Cc1ccccc1CN1CCc2nnc(C(C)NC(=O)C3CCN(C)CC3)n2CC1 (centres undefined)	4%	/	0%	/	/	i
SMILES	FMDV antiviral	HCV inhibitor	VACV Venus inh	LASV entry inh	Marburg entry inh	Vaccinia mCherry
Cc1nc(NS(=O)(=O)c2ccccc2)sc1C(=O)NNS(=O)(=O)c1ccccc1	15%	16%	19%	14%[46.1 µM]	18%[46.1 µM]	-12%
COc1cc(OC)cc(C(=O)NCCSC2CCCCC2)c1	4%	3.2µM*	-8%	22%[46.1 µM]	9%	-13%
Cc1ccc2nc(N(CCCN(C)C)C(=O)c3sc4ccccc4c3Cl)sc2c1	18µM*	?	-20%	?	-29%	-27%
CCN(CC)c1ccc(C=C(c2nnnn2-c2ccccc2)c2nnnn2-c2ccccc2)cc1	0%	?	-12%	2.5µM*	?	-19%
Cc1nn(CCC(=O)Nc2cc(F)ccc2F)c(=O)c2nn(-c3ccccc3)c(C)c12	?	/	-16%	-3%[46.1 µM]	/	i
O=C(COc1ccc(Cl)cc1)NCCc1csc(-c2ccc(C(F)(F)F)cc2)n1	?	/	-24%	9%[46.1 µM]	/	-14%
COC1=C[C@H](C(=O)NC2CCN(Cc3ccccc3)CC2)[C@@]2(C)Cc3ccccc3[C@@H]2CC1=O	/	/	/	/	-18%[14.2 µM]	/
CCCc1nnc(NC(=O)c2nc(S(=O)(=O)Cc3cccc(C)c3)ncc2Cl)s1	28µM*	?	/	/	/	/
Cc1ccc(S(=O)(=O)Nc2ccc3nc(-c4cccn4C)[nH]c3c2)cc1	23%	11µM*	-16%	?	?	-24%
O=C(C1CC1)N1CCc2cc(S(=O)(=O)N3CCN(c4ccccc4)CC3)ccc21	-29%	?	/	/	/	/
CC(Cc1ccc(O)c(O)c1)C(C)Cc1ccc(O)c(O)c1 (centres undefined)	-12%	10µM*	-22%	?	?	-12%
Cn1cc(-c2nc3cnc(OCc4ccccc4)nc3n(CCC#N)c2=O)c2ccccc21	-10%	/	/	/	/	/
N#Cc1cc(C#N)c(N2CCN(c3cccc(Cl)n3)CC2)nc1N	15%	11µM*	/	17%	?	/
COc1ccc(C=C2C=C(C(C)(C)C)C(=O)C(C(C)(C)C)=C2)cc1OC	22µM*	?	-23%	14%[46.1 µM]	?	-14%
CCN1C(=O)[C@H]2[C@H]3[C@H](O)[C@H](O)C/C(=N\OC[C@@H](O)COCc4ccco4)[C@@H]3CC[C@H]2C1=O	/	/	/	/	34%[14.2 µM]	/
COc1cc(CNc2ccc(N3CCCC3)cc2)ccc1OCc1ccccc1	-27%	?	2%	-27%	?	-13%
Nc1ncc(-c2ccccc2)c(-c2ccc(OCc3ccccc3)cc2O)n1	-27%	1.8µM*	-24%	?	-29%	?
COc1cc(OC)cc(-n2nnnc2SCC(=O)N2CCCC2)c1	/	-12%	-1%	-27%	6%	i
CCc1ccc(/C=C2/Sc3ccccc3N(CC(=O)NCCCN3CCOCC3)C2=O)cc1	-4%	?	/	/	/	/
O=C(O)c1ccc(NC2=C(Cl)C(=O)c3ccccc3C2=O)cc1	25µM*	?	/	/	/	/
COc1ccc(OC)c(S(=O)(=O)N/N=C\c2ccc3c(c2)OCO3)c1	50%	-2%	-12%	12%[46.1 µM]	5%[46.1 µM]	i
CCOc1ccccc1CNC(=O)c1cc(-c2ccc(OC)cc2)nc2ccc(C(C)C)cc12	25%	/	-14%	24%[46.1 µM]	/	-11%
Clc1ccc(-c2nc3c4ccccc4ccn3c2CC2CCCCC2)cc1	1%	/	-9%	/	/	-16%
